# tim23-1 inh: tim23-1 yeast growth inhibition | S. cerevisiae tim23-1 growth, BacTiter-Glo luminescence, 24 h | inhibition, % at 20 µM | 330,000 tested, 1.3% active | AID 463212;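 active = growth inhibition of the mutant yeast at or above 50%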;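 note: temperature-sensitive mutant grown at 25 °C; plate controls were DMSO-treated mutant yeast for no effect and medium wells lacking yeast for full effect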
# NLRP3 yeast inh: inhibitors of NALP3 inflammasome in yeast; inhibition, % at 10 µM; 330,000 tested, 0.39% active; Yeast reconstituted NLRP3/ASC/caspase-1, beta-gal luminescence, 24 h;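 active = inhibition of 50% or more; inactive = inhibition below 50%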;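 note: plate controls were induced DMSO wells for no effect and uninduced yeast grown without galactose for full effect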
# TIM10 inh: inhibits growth of TIM10 yeast strain; S. cerevisiae TIM10 strain growth, BacTiter-Glo luminescence, 24 h; inhibition, % at 10 µM; 330,000 tested, 1.4% active; AID 463195;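 active = inhibition of 40% or more at the single tested concentration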;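 note: wild-type TIM10 isogenic control strain grown at permissive 25 °C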
# tim10-1 inh: tim10-1 yeast growth inhibition; S. cerevisiae tim10-1 ts strain growth, BacTiter-Glo, 24 h; inhibition, % at 20 µM; 330,000 tested, 2.2% active; AID 463190;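 active = inhibition of at least 40%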;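 note: mutant grown at 25 °C; 0% = DMSO wells with yeast and 100% = wells holding no yeast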
# SKKanGAS inh: SKKanGAS growth inhibition; S. pyogenes SKKanGAS, kanamycin growth, BacTiter-Glo, 6 h; inhibition, % at 7.5 µM; 300,000 tested, 1.3% active; AID 1662;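 active = mean replicate score, as percent of positive control median, at least 50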;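 note: strain carries kanamycin resistance gene driven by streptokinase promoter and grows in 40 µg/ml kanamycin; loss of luminescence reflects streptokinase promoter inhibition or plain growth inhibition; 0% = median of DMSO wells and 100% = positive control at its reference dose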
# PfHsp90 yeast 2: inhibits growth of yeast expressing Plasmodium falciparum Hsp90. S. cerevisiae expressing PfHsp90, BacTiter-Glo ATP, 48 h; yeast lacking PDR1 and PDR3 efflux regulators. inhibition, % at 9.4 µM. AID 504621. 310,000 tested, 0.32% active;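 active = every replicate shows inhibition above about 80%, whatever the replicate mean, limit read from the data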;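 note: 0% = DMSO neutral controls and 100% = 20 µM radicicol positive controls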
# tim10-1 conf: confirmation of tim10-1 mutant yeast growth inhibitors. shares compounds with tim10-1 inh. S. cerevisiae tim10-1 ts strain growth, BacTiter-Glo, 24 h. inhibition, % at 20 µM. 7,400 tested, 56% active;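 active = inhibition of yeast growth at or above a set limit in either of two repeat tests at 20 µM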;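 note: tim10-1 mutant grown at permissive 25 °C to find synthetic lethal compounds; 0% = DMSO yeast wells and 100% = medium wells without yeast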
# The depositor's hits bear a star; · = not tested or not shown. Rows were chosen to be rich in hits. Some 4.6% of all compounds tested hit in one or more screens of this group.
SMILES,tim23-1 inh,NLRP3 yeast inh,TIM10 inh,tim10-1 inh,SKKanGAS inh,PfHsp90 yeast 2,tim10-1 conf
O=C1CC(C2CCCO2)C(=O)N1c1ccc(Cl)c(Cl)c1 (stereo not drawn),8,1,2,2,-2,·,·
O=C(O)c1ccc(-c2noc(-c3ccc(F)cc3)n2)cc1,12,5,3,5,10,4,·
CN(CCCC1CCCC1)C(=O)CC1C(=O)NCCN1Cc1ccc(F)cc1 (stereo not drawn),6,19,12,12,4,-6,·
C=CCN1CC(c2nc3ccccc3n2Cc2cccc3ccccc23)CC1=O (stereo not drawn),27,3,30,45*,-9,14,15
Fc1ccc(N/N=C/C=C/c2ccccc2)c(F)c1,28,16,10,69*,3,12,49*
COc1ccc(-n2c(C)cc(/C=C3/SC(=S)N(C)C3=O)c2C)cc1,·,·,·,·,0,-37,·
COC(CNC(=O)c1cnn2c(C)c(Cc3ccccc3)c(C)nc12)OC,26,8,-2,40*,-4,10,24
COc1ccc(CNC(=O)C/C(C)=N/NC(=O)COc2ccccc2)cc1,3,12,-1,4,-5,10,·
CC1=NN(c2ccccc2)C(=O)/C1=C/N(C)C,6,22,-16,6,-3,3,·
O=C(c1ccc(CS(=O)Cc2ccc(Cl)cc2)o1)N1CCN(c2cccc(Cl)c2)CC1 (stereo not drawn),10,21,17,40*,20,-20,0
O=C(Nc1ccc(C(=O)N2CCN(c3ccccn3)CC2)cc1)c1ccc(Br)o1,36,22,29,46*,10,-8,24
Cc1cc(N2CCC(C(=O)NC3CC3)CC2)nc(-c2ccccc2)n1,20,8,2,14,0,12,·
CCCCNC(=S)N1CCn2cccc2C1c1ccccc1 (stereo not drawn),4,16,13,14,0,·,·
O=C(O)/C(=C\c1ccc(-c2ccccc2[N+](=O)[O-])o1)c1ccccc1,14,25,12,40*,22,9,52*
CCOC(=O)C1OC1(c1ccccc1)c1ccccc1 (stereo not drawn),·,·,·,·,·,-16,·
CC(C)(C)C(=O)NNC(=O)COc1ccc2ccccc2c1Br,17,10,8,-6,-3,4,·
CC(C)CNC(=O)/C(C#N)=C1\N=C(NC(=O)c2ccco2)c2ccccc21,38,12,27,47*,0,12,-3
Cc1ccc(-n2c(SCC(=O)OC(C)C)nnc2-c2ccccn2)cc1,36,8,30,42*,0,1,35*
S=c1[nH]nc(-c2ccccc2)n1Cc1ccccc1,7,18,29,39,1,-11,·
COc1ccc(CC(=O)Nc2nc(-c3cc(OC)ccc3OC)cs2)cc1,42,20,10,43*,3,28,35*
CC1CCCN(C(=O)CNS(=O)(=O)c2cccs2)C1 (stereo not drawn),6,6,-10,6,12,7,·
Clc1ccc(C2CC(c3cccs3)n3ncnc3N2)c(Cl)c1 (stereo not drawn),45,0,34,41*,-4,·,25
C=CCn1c(-c2cc3cccc(OC)c3o2)n[nH]c1=S,42,18,16,44*,2,10,19
COc1cc(/C=N/Nc2cccc3cccnc23)cc(OC)c1O,13,9,15,9,-2,3,·
Cc1sc2nc(CN3CCOCC3)nc(Oc3ccc(NC(=O)c4ccco4)cc3)c2c1C,33,16,18,48*,9,-16,23
SMILES,tim23-1 inh,NLRP3 yeast inh,TIM10 inh,tim10-1 inh,SKKanGAS inh,PfHsp90 yeast 2,tim10-1 conf
CCN1c2ccccc2-c2nc3ccccc3n2C1c1cccs1 (stereo not drawn),38,26,27,40*,4,-34,17
O=C(Cc1ccc(NC2=NC3CS(=O)(=O)CC3S2)cc1)N1CCN(c2ccc(F)cc2)CC1 (stereo not drawn),14,19,-6,3,-1,28,·
COc1ccc(/C(O)=C2/C(=O)C(=O)N(CCCN(C)C)C2c2ccc(C)o2)cc1Cl (stereo not drawn),·,·,·,·,1,·,·
CCOC(=O)Cc1csc(NC(=S)NC(=O)C(C)(C)C)n1,34,-3,17,41*,1,-7,18
COc1ccc(NC(=O)COC(=O)Cc2c(F)cccc2Cl)cc1,18,14,4,43*,-12,-1,24
C=CCn1c(C)cc(C(=O)COC(=O)CNC(=O)c2ccccc2)c1C,-5,-5,-2,4,-12,-13,·
CN(C)c1ccc(/C=N/n2c(-c3cccnc3)n[nH]c2=S)cc1,7,7,8,13,15,-12,·
COCCN(C(=O)COC(=O)CCSc1ccc(F)cc1)c1c(N)n(Cc2ccccc2)c(=O)[nH]c1=O,9,10,2,-5,-10,-18,·
CC(=O)c1cccc(NC(=O)c2sc3nc4n(c(=O)c3c2C)CCCC4)c1,18,11,19,52*,7,-36,28*
CCn1nc(C)cc1C(=O)N1CCCC(C(=O)c2ccc(OC)cc2C)C1 (stereo not drawn),2,5,11,5,8,5,·
CC(C)c1ccc(NC(=O)c2cc(S(=O)(=O)NCC3COc4ccccc4O3)ccc2F)cc1 (stereo not drawn),34,3,38,43*,69*,-17,43*
CCOC(=O)CSc1nnc(CNc2ccccc2Cl)n1-c1ccccc1,24,-21,3,45*,12,·,20
O=C(c1ccc(-c2ccccc2Cl)o1)N1CCN(c2ccccc2O)CC1,48,12,16,44*,-2,-20,28
Clc1ccc(-c2nc3cnccn3c2NC2CCCC2)cc1,30,13,23,50*,2,-56,23
CCOc1ccc(NC(=O)c2cccc3c2C(=O)N(Cc2cccnc2)C3)cc1,25,25,34,42*,13,-17,35*
O=C1CN(C(=O)c2c(F)cccc2F)C(c2ccccc2)c2cc(Br)ccc2N1 (stereo not drawn),25,12,22,20,10,-6,·
Cc1ccc(S(=O)(=O)/N=C2\C=C(Nc3cccc(C(=O)O)c3)C(=O)c3ccccc32)c(C)c1,35,28,7,44*,69*,-13,22
COc1cc(NC(=O)C2=C(N3CCOCC3)/C(=C/c3ccc(Cl)cc3)CC2)cc(OC)c1OC,31,9,20,44*,10,-22,44*
OC(COC(c1ccc(Cl)cc1)c1ccc(Cl)cc1)CN1CCc2ccccc2C1 (stereo not drawn),18,31,31,44*,17,-8,-3

# Compound activity (PubChem)
